# Rows were chosen to be rich in hits. Some 2% of all compounds tested hit in one or more screens of this group.
# CTSL1 counter: Fasciola hepatica cathepsin L1 inhibitors, primary screen, counter-screen for PFM18AAP inhibitor project, biochemical, QFRET, fluorogenic peptide substrate; recombinant F. hepatica cathepsin L1, Z-Leu-Arg-MCA fluorescence; inhibition, % at 5.96 µM; hit rate 0.49% among 300,000; AID 1906, 2009;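 active = inhibition above the mean of all tested compounds plus 3 SD, set per screening campaign, cut at about 17% in these data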;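 note: 0% = plate median of test compound wells and 100% = 1 µM Z-Phe-Ala-diazomethylketone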
# NALP1 yeast inh: NALP1 inflammasome inhibitors in reconstituted yeast, colorimetric, S. cerevisiae, triplicate retest | inhibition, % at 10 µM | S. cerevisiae NALP1/ASC/caspase-1 growth, X-gal OD620, 72 h | hit rate 0.61% among 280,000; in the data active = inhibition mostly above about 24%, no sharp cut-off; inactive = mostly below about 32%
# A3G deaminase: APOBEC3G DNA deaminase inhibitors, primary screen, biochemical, fluorescence, single-stranded DNA substrate, uHTS; inhibition, % at 20 µM; DNA dC->dU-editing enzyme APOBEC-3G (Homo sapiens), Q9HC16; hit rate 0.28% among 330,000; recombinant A3G, ssDNA deamination FAM/TAMRA fluorescence;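 active = inhibition of at least 40% at 20 µM, with no more than 30% in the related APOBEC3A deaminase screen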;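 note: plate controls were DMSO wells with A3G for no effect and wells lacking A3G enzyme for full effect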
# Target sequence (Q9HC16 whole entry, looked up): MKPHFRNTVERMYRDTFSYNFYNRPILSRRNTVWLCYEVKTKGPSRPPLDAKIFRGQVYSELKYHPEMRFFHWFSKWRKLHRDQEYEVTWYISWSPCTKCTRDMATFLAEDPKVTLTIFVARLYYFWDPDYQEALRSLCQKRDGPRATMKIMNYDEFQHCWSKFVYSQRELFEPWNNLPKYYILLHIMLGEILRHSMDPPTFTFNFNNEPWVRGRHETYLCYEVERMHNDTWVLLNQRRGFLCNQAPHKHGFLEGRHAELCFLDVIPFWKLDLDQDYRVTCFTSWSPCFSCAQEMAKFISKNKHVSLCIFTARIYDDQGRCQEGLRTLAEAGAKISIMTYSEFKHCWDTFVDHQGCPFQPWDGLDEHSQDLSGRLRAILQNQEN
# HGIII-sPLA2 inh: human group III sPLA2 inhibitors, primary screen, biochemical, QFRET, BODIPY PC-A2 liposome substrate. QFRET BODIPY PC-A2 liposome hydrolysis, fluorescence. inhibition, % at 12.2 µM. hit rate 0.56% among 370,000;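 active = inhibition above mean plus 3 SD of compounds lying within the high and low control bounds, cut at about 19% in these data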;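 note: 0% = median of test compound wells and 100% = no enzyme DMSO wells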
# A3A deaminase: APOBEC3A ssDNA deaminase inhibitors, primary screen, selectivity assay for APOBEC3G inhibitor project, biochemical, FAM/TAMRA oligo cleavage fluorescence | DNA dC->dU-editing enzyme APOBEC-3A (Homo sapiens), P31941 | recombinant A3A, FAM/TAMRA ssDNA deamination fluorescence | inhibition, % at 20 µM | hit rate 0.41% among 330,000 | AID 493011, 2011;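 active = at least 40% inhibition at 20 µM here, with at most 30% in a related deaminase screen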;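 note: plate controls were A3A with DMSO for no effect and wells lacking A3A enzyme for full effect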
# Target sequence (P31941 whole entry, looked up): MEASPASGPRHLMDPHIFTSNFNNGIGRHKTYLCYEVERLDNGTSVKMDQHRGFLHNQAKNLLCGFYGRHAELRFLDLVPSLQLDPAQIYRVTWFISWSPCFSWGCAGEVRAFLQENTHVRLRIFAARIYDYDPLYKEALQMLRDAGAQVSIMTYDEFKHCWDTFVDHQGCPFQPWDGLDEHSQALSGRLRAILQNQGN
# * = called active by the depositor; nt = not tested or not shown; ! = not active in a repeat.
SMILES,CTSL1 counter,NALP1 yeast inh,A3G deaminase,HGIII-sPLA2 inh,A3A deaminase
Cc1cc(O)c(CN2CCN(c3ccccc3)CC2)cc1C,0,13,6,-2,4
COP(=O)(OC)C(NS(=O)(=O)c1ccccc1)C(Cl)(Cl)Cl (stereo unspecified),-2,-1,0,0,-1
Cc1nn(Cc2ccccc2)c(Cl)c1C(=O)OCC(=O)NCC1CCCO1 (stereo unspecified),-2,10,-4,-5,6
O=c1c2ccccc2nc(CSc2ncnc3nc[nH]c23)n1-c1ccccc1Cl,21*,10,-1,-17,7
CNC(=O)Oc1ccc2c(c1)C(=O)c1ccccc1CO2,21*,9,1,4,-2
COc1cc(OC)c(C=O)c(OC(=O)N(C)C)c1,28*,-21,-7,3,-4
C[n+]1c(-c2ccccc2)c2cc(N)ccc2c2ccc(N)cc21,31*,13,52,-38,35
CC(C)(C)C(=O)OC[N+](C)(C)CCOC(=O)C(O)(c1ccccc1)C1CCCC1 (stereo unspecified),0,-2,-6,-1,0
C[C@H]1CN([C@@H](C)CO)C(=O)CCCn2cc(nn2)CO[C@@H]1CN(C)C(=O)Oc1cccc2ccccc12,nt,nt,nt,3,nt
COC(=O)C1=C(c2ccc(F)cc2OCc2ccccc2)C[C@@H]2CC[C@H]1N2C(=O)NCC1CC1,nt,nt,-7,3,-2
Cn1c(O)c(/C=N/N2CCOCC2)c(=O)n(-c2ccccc2)c1=S,0,37*,-5,-11,-4
C[C@@H]1CC[C@@]2(NC1)O[C@H]1C[C@H]3[C@@H]4CC=C5C[C@@H](O)CC[C@]5(C)[C@H]4CC[C@]3(C)[C@H]1[C@@H]2C,1,36*,-8,nt,-2
CN[C@H]1C[C@H]2O[C@@](C)([C@H]1OC)n1c3ccccc3c3c4c(c5c6ccccc6n2c5c31)C(=O)NC4,0,92*,-3,nt,-2
CCCCN(Cc1ccccc1)C1CCN(CCc2ccccc2)CC1,3,48*,-5,0,-2
COc1ccc2c(C)c(CCC(=O)N3C[C@H]4C[C@@H](C3)c3cccc(=O)n3C4)c(=O)oc2c1,11,10,-4,10,-1
FC(F)(F)Oc1ccc(C2NCc3ccccc3-n3cccc32)cc1 (stereo unspecified),1,29,-8,7,-3
COc1ccc(OCC(=O)N2CCN(C/C=C/c3ccccc3)CC2)cc1,17*,1,-6,-8,0
Cc1ccc(N=C(N(C)C)P(=O)(N(C)C)N(C)C)cc1,-5,24*,-1,-1,1
O=C1C2CC=CCC2C(=O)N1SC(Cl)(Cl)Cl (stereo unspecified),nt,nt,nt,4,nt
C=CC1C[N+]2(C)CCC1CC2C(O)c1ccnc2ccccc12 (stereo unspecified),nt,nt,nt,6,nt
CN1C2CCC1/C(=C/c1ccccn1)C(=O)/C2=C\c1ccccn1,-1,101*,nt,18,nt
COP(=S)(OC)c1c(C)nn(CCC#N)c1NC(=O)c1ccc(Cl)cc1,-3,22,-5,-5,-1
Nc1c2c(nc3sc4c(c13)CCCCC4)CCCC2,0,67*,-5,6,-5
CCCCC1(CCC)C(=O)NC(=S)NC1=O,nt,nt,nt,15,nt
CC(=NCc1ccco1)c1c(O)n(C)c(=O)n(C)c1=O,-2,42*,-13,7,-4
SMILES,CTSL1 counter,NALP1 yeast inh,A3G deaminase,HGIII-sPLA2 inh,A3A deaminase
COc1ccc(OC(=O)N(C)C)c(CN(C)C)c1,-1,6,14,14,3
Fc1ccc(C(OCCN2CCCC2)c2ccc(Br)cc2)cc1 (stereo unspecified),-3,47*,3,3,2
C[C@]12C=CC(=O)C=C1C=C[C@@H]1C2CC[C@]2(C)C(=O)CCC12 (stereo partly specified),-1,-4,-6,-1,-2
O=c1[nH]c(=S)n(Cc2ccc(F)cc2)c(O)c1/C=N/N1CCCCCC1,-4,46*,-3,0,-6
CN1C(=O)NC(=O)/C(=C/c2ccc([N+](=O)[O-])o2)C1=O,-3,15,31,-1,66
O=S(=O)(c1ccccc1)N1CN2CCN(C2)C1,-1,5,0,10,-1
Cn1ncnc2c(=O)n(C)c(=O)nc1-2,111*,14,-4,nt,-2
O=C1NC(=O)N(c2ccc(Br)cc2)C(=O)/C1=C/c1ccsc1,1,-1,-4,-14,4
CC(=O)OC1(c2ccccc2)CC(C(C)(C)C)CN(C(C)(C)C)C1 (stereo unspecified),35*,25,0,10,-1
COc1ccc2oc3c(c2c1)NC(=O)CN=C3c1ccccc1,7,23*,-8,-11,-1
COC(=O)C(O)(c1ccc2c(c1)CCCN2)C(F)(F)F (stereo unspecified),-1,10,2,10,0
CCOC(=O)C1=C(N)OC2=C(C(=O)CCC2)[C@]12C(=O)N(CC(N)=O)c1ccccc12,1,36*,-2,-3,0
CC(C)(C)n1nnnc1C1CN=C(c2ccccc2)c2ccccc2N1 (stereo unspecified),nt,nt,nt,1,nt
Nc1c(Br)cc([N+](=O)[O-])cc1[N+](=O)[O-],nt,nt,-6,-3,3
O=c1c2ccccc2[nH]c(=S)n1-c1ccc(Br)cc1,15,33*,0,15,-1
CCN(CC)C(=O)c1ccc2c(c1)C1C(Cl)C(Sc3ccccc3[N+](=O)[O-])CC1C(C(=O)O)N2 (stereo unspecified),-1,10,34,nt,16
O=C1NC(=O)N(c2ccc(F)cc2)C(=O)/C1=C/c1ccsc1,35*,-10,5,5,1
CC(=O)OC1(c2ccccc2)CCN(C)CC1(C)C (stereo unspecified),1,-1,-6,-1,0
Cc1ccc(OC(=O)N(C)C[C@@H]2OCc3ccccc3-c3c(n(C)c4ccccc34)C(=O)N([C@H](C)CO)C[C@H]2C)cc1,nt,nt,nt,-32,nt
Cc1ccc2c(c1)C1CN(C)CCC1N2C(=O)c1cccs1 (stereo unspecified),7,nt,2,5,-1
O=C(O)c1c[nH]c2ccc(S(=O)(=O)N(CCCl)CCCl)cc12,2,40*,-11,1,-1
Cc1cc(N2CCNC[C@@H]2C)ccc1N1CCN[C@@H](C)C1,nt,nt,nt,8,nt
Cc1c2ccncc2c(C)c2c1[nH]c1ccccc12,7,95*,5,nt,20
CC(C)c1ccc(C2NCc3ccccc3-n3cccc32)cc1 (stereo unspecified),nt,38*,-5,6,0
O=C(COc1ccc(Br)cc1)N1CCN(Cc2ccc3c(c2)OCO3)CC1,-2,30,-2,-6,0
CC1CCCC(C)N1/N=C/c1c[nH]c2ccc(Br)cc12 (stereo unspecified),0,65*,-3,-7,0
